# According to PubChem BioAssay (EPA / NIEHS):
# Records with an inconclusive call do not appear. Calls of active or inactive are those of the source. The calls were made as follows: active = hit-call score of the fitted dose curve at least 0.9, where 1 is the maximum; inconclusive = response in the unintended direction; inactive = score below 0.9.
# Target: Retinoic acid receptor RXR-alpha (Homo sapiens) (UniProt P19793)
# Test: TOX21_TR_RXR_BLA_Agonist_Followup_ratio: Tox21 Thyroid Hormone Receptor beta Retinoid X Receptor alpha (RXRa) Agonism Beta-lactamase (BLA) Follow-Up Assay, Ratio (AID 2283968)
# Description: GeneBLAzer RXRa-UAS-bla HEK293T assay (RXRa-bla) (ThermoFisherScientific Catalog No. K1697) was run in qHTS 1536 well format as a secondary assay for specificity of response in the TOX21_TR_GH3_LUC_Agonist assay.TOX21_TR_RXR_BLA_Agonist_Followup_ratio is an assay readout measuring reporter gene via receptor activity and designed using inducible reporter (beta lactamase induction) detected with GAL4 b-lactamase reporter gene. The signal is derived from the ratio of cleaved (ch2) to uncleaved (ch1) reporter gene substrate used as the measure of target activity.Data from the assay component TOX21_TR_RXR_BLA_Agonist_Followup_ratio was analyzed into 1 assay endpoint. This assay endpoint, TOX21_TR_RXR_BLA_Agonist_Followup_ratio, was analyzed in the positive analysis fitting direction relative to DMSO as the negative control and baseline of activity. Using a type of inducible reporter, gain-of-signal activity can be used to understand changes in the reporter gene as they relate to the gene RXRA. Furthermore, this assay endpoint can be referred to as a primary readout, because this assay has produced multiple assay endpoints and this ratio serves a reporter gene function to understand target activity. To generalize the intended target to other relatable targets, this assay endpoint is annotated to the nuclear receptor intended target family, where subfamily is non-steroidal.
# After5-h incubation at 37C/5% CO2 for cell attachment, 23 nL of follow-up compounds dissolved in DMSO, 11 concentrations in triplicate, and the positive control (9-cis retinoic acid) were transferred to the assay plates using a Pintool station. The assay plates were incubated at 37C/5% CO2 for 16h. One microliter of LiveBLAzer FRET-B/GCCF4-AM substrate (Life Technologies) was added to each well using an FRD. After 2-h incubation at room temperature, the fluorescence intensity was measured using an Envision plate reader (Perkin Elmer). Data were expressed as the ratio of 460:530 nm.
# Sequence of Retinoic acid receptor RXR-alpha (Homo sapiens) (P19793 whole entry, looked up): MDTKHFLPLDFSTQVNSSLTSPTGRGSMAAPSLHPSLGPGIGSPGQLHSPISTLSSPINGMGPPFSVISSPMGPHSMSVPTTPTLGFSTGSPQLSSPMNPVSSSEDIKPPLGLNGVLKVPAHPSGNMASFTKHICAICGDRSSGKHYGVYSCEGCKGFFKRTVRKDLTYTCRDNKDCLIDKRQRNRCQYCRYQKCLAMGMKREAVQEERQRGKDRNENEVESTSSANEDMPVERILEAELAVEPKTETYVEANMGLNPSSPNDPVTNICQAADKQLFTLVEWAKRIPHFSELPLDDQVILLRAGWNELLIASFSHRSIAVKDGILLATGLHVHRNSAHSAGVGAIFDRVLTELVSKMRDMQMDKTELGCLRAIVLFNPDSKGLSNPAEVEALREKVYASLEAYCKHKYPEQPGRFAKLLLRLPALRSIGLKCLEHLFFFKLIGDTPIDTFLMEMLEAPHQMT
Structure (SMILES),outcome,AC50
CC1(C)COP(Oc2ccccc2)OC1,inactive,–
O=C(Cl)OCCOCCOC(=O)Cl,inactive,–
CCC[CH2][Sn]([CH2]CCC)([CH2]CCC)[CH2]CCC,–,5.08 µM (active)
C=CC(=O)[O][Sn]([CH2]CCC)([CH2]CCC)[CH2]CCC,–,0.137 µM (active)

# System: not listed separately
# Test: TOX21_TR_RXR_BLA_Agonist_Followup_viability: Viability Assessment in the Tox21 Thyroid Hormone Receptor beta Retinoid X Receptor alpha (RXRa) Agonism Beta-lactamase (BLA) Follow-Up Assay (AID 2283970)
# Outline: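 CellTiter-Glo ATP luciferase read-out of cell viability, multiplexed with the beta-lactamase reporter run. RXRa-bla HEK293T cells in charcoal-stripped serum medium were exposed 16 h at 37C; data fitted both directions relative to DMSO.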
Structure (SMILES),outcome,AC50
CC1(C)COP(Oc2ccccc2)OC1,inactive,–
CCC[CH2][Sn]([CH2]CCC)([CH2]CCC)[CH2]CCC,inactive,–
C=CC(=O)[O][Sn]([CH2]CCC)([CH2]CCC)[CH2]CCC,–,9.68 µM (active)
CN(C)c1ccc(N=O)cc1,–,49.6 µM (active)
c1csc(-c2ccc(-c3cccs3)s2)c1,inactive,–

# System: DIO1 (gene 1733)
# Test: CCTE_GLTED_hDIO1: CCTE's human Deiodinase 1 (DIO1) Inhibition Assay, Great Lakes Toxicology and Ecology Division (GLTED) Lab (AID 2283987);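 also: isolated human DIO1 enzyme in a cell-free setup rather than cells; enzyme activity read as free iodide liberated from substrate via Sandell-Kolthoff colorimetry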
# Outline: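 Inhibition read as reduced iodide release: after 3 h of human DIO1 with chemical, free iodide is quantified colorimetrically (Sandell-Kolthoff cerium/arsenic reaction). Triplicate plates, DMSO baseline.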
row,Structure (SMILES),AC50
1,CCCCCCCCCCCCc1cccc(S(=O)(=O)O)c1,129 µM (active)
2,O=[N+]([O-])c1ccc(Cl)c([N+](=O)[O-])c1,92.7 µM (active)
3,O=C1c2ccccc2C(=O)C1C(=O)C(c1ccccc1)c1ccc(Cl)cc1 (stereo unspecified),19.8 µM (active)
4,O=S1(=O)OC(c2cc(Br)c(O)c(Br)c2)(c2cc(Br)c(O)c(Br)c2)c2ccccc21,58.8 µM (active)
5,O=C(CCl)Nc1ccccc1,21.1 µM (active)
6,CC(C)N(C(=O)CCl)c1ccccc1,43.5 µM (active)

# Target: Nucleoli Translocation, AR (gene 367) (UniProt P10275)
# Sequence (P10275 whole entry, looked up): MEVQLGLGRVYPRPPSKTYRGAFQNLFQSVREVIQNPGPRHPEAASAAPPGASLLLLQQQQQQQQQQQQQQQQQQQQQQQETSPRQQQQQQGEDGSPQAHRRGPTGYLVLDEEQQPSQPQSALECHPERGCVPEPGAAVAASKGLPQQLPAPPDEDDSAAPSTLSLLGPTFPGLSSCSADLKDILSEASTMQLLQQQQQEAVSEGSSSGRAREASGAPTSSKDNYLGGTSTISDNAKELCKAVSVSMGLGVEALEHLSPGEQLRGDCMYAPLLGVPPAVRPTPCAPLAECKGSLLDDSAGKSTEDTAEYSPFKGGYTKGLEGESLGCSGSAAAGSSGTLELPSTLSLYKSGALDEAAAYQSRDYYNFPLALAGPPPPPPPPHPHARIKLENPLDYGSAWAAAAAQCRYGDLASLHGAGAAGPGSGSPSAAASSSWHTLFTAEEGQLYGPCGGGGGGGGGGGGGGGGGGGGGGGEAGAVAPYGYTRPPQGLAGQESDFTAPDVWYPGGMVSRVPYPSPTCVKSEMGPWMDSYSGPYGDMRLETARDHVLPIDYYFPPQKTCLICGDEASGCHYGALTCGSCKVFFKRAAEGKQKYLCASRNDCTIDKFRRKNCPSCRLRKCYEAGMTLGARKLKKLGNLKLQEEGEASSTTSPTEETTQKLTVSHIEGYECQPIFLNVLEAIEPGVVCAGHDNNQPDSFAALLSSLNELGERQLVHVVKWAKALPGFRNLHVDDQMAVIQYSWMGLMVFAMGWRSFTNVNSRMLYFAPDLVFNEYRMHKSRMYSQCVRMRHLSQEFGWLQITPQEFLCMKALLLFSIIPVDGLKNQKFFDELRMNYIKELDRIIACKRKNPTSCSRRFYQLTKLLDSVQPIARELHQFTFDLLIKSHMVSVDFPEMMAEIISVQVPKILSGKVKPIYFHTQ
# Test: UPITT_HCI_U2OS_AR_TIF2_Nucleoli_Antagonist: University of Pittsburgh U2OS Androgen Receptor-Transcriptional Intermediary Factor 2 (AR-TIF2) Antagonism High Content Imaging Assay for Nucleoli Translocation (AID 2283997)
# Outline: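 Compounds are added at 20 uM final concentration in 0.2% DMSO to U2OS cells carrying AR-RFP and TIF2-GFP fusions. Nucleolar AR-RFP fluorescence is then quantified by automated imaging. Antagonism is fitted positively against DHT baseline.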
Structure (SMILES),outcome,AC50
OC(Cc1ccccc1Cl)(Cn1[nH]cnc1=S)C1(Cl)CC1 (stereo unspecified),inactive,–
CCOP(=S)(OCC)OP(=S)(OCC)OCC,–,72.1 µM (active)
O=S1OC[C@@H]2[C@H](CO1)[C@]1(Cl)C(Cl)=C(Cl)[C@@]2(Cl)C1(Cl)Cl (stereo partly specified),–,32.2 µM (active)
O=C(N[C@H]1CN2CCC1CC2)c1ccc2c(c1)OCCO2,inactive,–
C=CC(Cl)CCl (stereo unspecified),inactive,–
O=[N+]([O-])c1ccc(Cl)c([N+](=O)[O-])c1,–,1.9 µM (active)
CNC(=O)O/N=C/C(C)(C)S(C)(=O)=O,inactive,–
N#CCC#N,inactive,–
O=C1c2ccccc2C(=O)C1C(=O)C(c1ccccc1)c1ccc(Cl)cc1 (stereo unspecified),–,50 µM (active)
O=C(NC(=O)c1c(F)cccc1F)Nc1cc(Cl)c(OC(F)(F)C(F)C(F)(F)F)cc1Cl (stereo unspecified),inactive,–
O=C(O)COc1cc(Cl)c(Cl)cc1Cl,inactive,–
O=S1(=O)OC(c2cc(Br)c(O)c(Br)c2)(c2cc(Br)c(O)c(Br)c2)c2ccccc21,inactive,–
O=C(CCl)Nc1ccccc1,–,29 µM (active)
CC(=Cc1ccccc1)[N+](=O)[O-],–,0.585 µM (active)
CC(C)N(C(=O)CCl)c1ccccc1,–,16 µM (active)
COCCl,inactive,–
